Unmarked numbers belong to inactive results. Active and inactive are the calls of the source.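 Rule for the calls, unless noted: active = mean inhibition above 46.5%, the solvent-only control mean plus 3 SD; inactive = the rest.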

Test [1] relates to transactivating tegument protein VP16 (Human herpesvirus 1). As to the kind of experiment: compounds suppressing VP16-driven luciferase signal – cell-based, luminescence, single concentration, counter-screen for SRC2 inhibitor project (AID 652007; in the data active = inhibition above about 36%). To be noted: cell-based VP16 transactivation luciferase reporter, at 8.9 µM, active compounds read high. Background: A counterscreen serves to expose hits that act by an unwanted route or on another target.

The target of test [2] is Nuclear receptor coactivator 2 (Homo sapiens) (UniProt Q15596). Put plainly: inhibition of GAL4-SRC2 driven luciferase expression – cell-based, luminescence, HEK293, triplicate, confirmation (AID 652008).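 Note: 0% = DMSO-treated cells and 100% = Gossypol at 36 µM.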 Particulars: HEK293 GAL4-SRC2 luciferase reporter, at 8.9 µM, active compounds read high. In general terms: In a reporter assay the amount or activity of a reporter protein is the signal.
Sequence of Nuclear receptor coactivator 2 (Homo sapiens) (Q15596 whole entry, looked up, the tested form may be a part): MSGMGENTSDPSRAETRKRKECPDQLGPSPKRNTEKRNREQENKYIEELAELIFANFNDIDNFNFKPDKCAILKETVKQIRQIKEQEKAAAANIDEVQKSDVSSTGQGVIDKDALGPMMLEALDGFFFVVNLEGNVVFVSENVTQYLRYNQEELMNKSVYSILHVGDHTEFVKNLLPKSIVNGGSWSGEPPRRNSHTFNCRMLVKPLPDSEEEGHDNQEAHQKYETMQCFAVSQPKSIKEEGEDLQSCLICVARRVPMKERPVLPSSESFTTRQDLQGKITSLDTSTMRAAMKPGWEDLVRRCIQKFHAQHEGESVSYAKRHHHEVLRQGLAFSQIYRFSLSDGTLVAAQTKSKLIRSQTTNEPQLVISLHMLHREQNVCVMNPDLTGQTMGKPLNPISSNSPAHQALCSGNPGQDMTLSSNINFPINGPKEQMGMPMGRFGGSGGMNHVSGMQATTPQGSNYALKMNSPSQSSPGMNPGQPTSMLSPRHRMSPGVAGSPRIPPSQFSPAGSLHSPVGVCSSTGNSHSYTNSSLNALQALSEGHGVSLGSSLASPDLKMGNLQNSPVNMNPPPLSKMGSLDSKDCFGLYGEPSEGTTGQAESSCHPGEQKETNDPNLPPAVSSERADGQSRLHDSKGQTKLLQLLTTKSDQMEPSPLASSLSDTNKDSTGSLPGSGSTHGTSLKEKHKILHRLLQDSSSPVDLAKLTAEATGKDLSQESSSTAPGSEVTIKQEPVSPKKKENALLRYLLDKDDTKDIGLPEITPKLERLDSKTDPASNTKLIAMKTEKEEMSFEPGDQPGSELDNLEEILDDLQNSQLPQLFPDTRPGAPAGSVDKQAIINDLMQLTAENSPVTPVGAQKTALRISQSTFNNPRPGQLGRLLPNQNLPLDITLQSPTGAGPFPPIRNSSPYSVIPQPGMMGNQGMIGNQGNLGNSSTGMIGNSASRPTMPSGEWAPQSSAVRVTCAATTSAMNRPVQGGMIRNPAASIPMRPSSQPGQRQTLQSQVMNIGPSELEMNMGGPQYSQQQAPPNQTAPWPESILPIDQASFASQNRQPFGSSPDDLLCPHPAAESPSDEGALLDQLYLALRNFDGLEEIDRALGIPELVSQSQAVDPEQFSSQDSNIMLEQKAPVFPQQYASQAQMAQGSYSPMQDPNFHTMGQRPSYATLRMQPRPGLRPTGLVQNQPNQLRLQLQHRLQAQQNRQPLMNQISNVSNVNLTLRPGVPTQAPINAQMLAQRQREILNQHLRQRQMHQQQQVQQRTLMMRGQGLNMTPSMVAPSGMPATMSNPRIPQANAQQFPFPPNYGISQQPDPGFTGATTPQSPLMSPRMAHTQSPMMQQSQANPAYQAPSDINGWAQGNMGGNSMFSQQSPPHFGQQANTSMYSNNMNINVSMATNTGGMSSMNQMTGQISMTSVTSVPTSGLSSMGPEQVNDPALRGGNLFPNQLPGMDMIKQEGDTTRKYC

Broadly, the inhibition is the change of the read-out against control, counted positive when it falls. As to `CN(C)c1ccc(CCc2ccc(N)cc2)cc1`, the inhibition in test [1] was 12.3%; in test [2], 57.2% (active).
In the same order, the values of `O=C(O)CCCCCCCCCCC1CCC(O)C1O` (stereo not given) are 20.8% and 65.3% (active).
With `O=C(O)c1ccc(Nc2nc3c(s2)CCCC3)cc1`, the inhibition in test [1] is -31%; in test [2], 10.9%.
As to `CC(C)(C)c1ccc(NC(=O)COc2ccc(-n3ccnc3)cc2)cc1`, the inhibition in test [1] was 10.3%; in test [2] it was 61.8% (active).
`C=CCN(CC=C)C(=O)c1cccc(S(=O)(=O)N2c3ccccc3CC2C)c1` (stereo not given): the inhibition in test [1] is 24.9%; in test [2] it was 28.7%.
With `NC(=O)c1ccsc1NC(=O)COC(=O)c1ccc([N+](=O)[O-])o1`, the inhibition in test [1] is -4.1%; in test [2] it was -22.5%.
For the molecule `COc1cc(-c2nnc(-c3cc(-c4ccccc4)nc4ccccc34)o2)cc(OC)c1OC`, the values for the inhibition in test [1] and in test [2] were -13.1% and -5.55%, respectively.
In the same order, the values of `N#CCCN(C(=O)CCl)c1cccc(Cl)c1` are 28.7% and 62.8% (active).
In the same order, the values of `O=C(Cc1coc2cc3c(cc12)CCC3)OCC(=O)N1CCCC1=O` are 16.3% and 38.7%.
In the same order, the values of `COc1cccc(C(NC(C)=O)c2nc(-c3cccc(C#N)c3)cs2)c1` (stereo not given) are -10.7% and -26.2%.
Take `CCc1ccc(/C=C2\SC(=S)N(CCCC(=O)NC3=NCCS3)C2=O)cc1`: the inhibition is 41.6% (active) in test [1] and 90.5% (active) in test [2].
With `Nc1ncc([N+](=O)[O-])c(Oc2ccccc2F)n1`, the inhibition is -7% in test [1] and -16.8% in test [2].
With `Cc1nnc(NC(=O)c2nc(S(=O)(=O)Cc3ccccc3C)ncc2Cl)s1`, the inhibition was 42% (active) in test [1] and 49.7% (active) in test [2].
As to `O=C(O)C1(Nc2ccc(Br)cc2)CCCC1`, the values for the inhibition in test [1] and in test [2] were -19.4% and -11.7%, respectively.
As to `CC(C)(C)c1ccc(OC(=O)Nc2ccc(O)c(C(=O)O)c2)cc1`, the results for the inhibition in test [1] and in test [2] were 7.15% and 30.5%, respectively.

Source of the values: PubChem BioAssay.
